From PubChem BioAssay come the findings set out here.

Each structure is given as a SMILES string. Activity calls are given as the source filed them. Unless noted, how the calls were made is not given here.

For test [1], the system named is Wnt5a (protein binding on small-molecule microarray). Kind of test: Wnt5a binders on small-molecule microarray, primary screen, biophysical, 635/667 nm fluorescence (AID 1142).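 Further: fluorescence read at 667 nm with signal to noise per printed feature.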 The following applies: 635 nm fluorescence, higher = more signal.
Test [2] can be described thus: cell viability in Huh7 cells, primary screen, cytotoxicity control for HCV replication inhibitor project, CellTiter-Glo luminescence, basal, 48 h (AID 1143).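 Further: Huh7 hepatoma cells carrying a hepatitis C replication reporter with no stimulus; test concentration not given here.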 The settings on record: Huh7 HCV replicon, higher = more signal, called active from +8 up or from −8 down.
Test [3] can be described thus: P. aeruginosa biofilm formation inhibitors, primary screen, PAO1 strain, BacTiter-Glo luminescence, LB-PBS (AID 1144). The settings on record: 12 h, higher = more signal.
Test [4] is described as follows: CREB reporter modulators without forskolin, primary screen, cell-based, PC12, CRE-LacZ reporter, unstimulated (AID 1145). The settings on record: no forskolin, luminescence, 4.5 h, higher = more signal, called active from +8 up or from −8 down.
Test [5] is described as follows: CREB reporter modulators under forskolin, primary screen, cell-based, PC12, CRE-LacZ reporter, forskolin-stimulated (AID 1146).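 Further: PC12 cells with 6xCRE LacZ reporter stimulated by forskolin 10 µM; beta-galactosidase reporter signal reflecting CREB driven transcription.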 The settings on record: luminescence, 4.5 h, higher = more signal, called active from +8 up or from −8 down.
Test [6] deals with Streptavidin (Streptomyces avidinii) (UniProt P22629). Nature of the test: streptavidin binders on small-molecule microarray, primary screen, artefact control for SMM compound annotation, biophysical, 635/667 nm fluorescence (AID 1147).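 Further: signal reflects streptavidin binding to arrayed compounds as a control protein.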 The settings on record: streptavidin binding, higher = more signal.
Sequence of Streptavidin (Streptomyces avidinii) (P22629 whole entry, looked up): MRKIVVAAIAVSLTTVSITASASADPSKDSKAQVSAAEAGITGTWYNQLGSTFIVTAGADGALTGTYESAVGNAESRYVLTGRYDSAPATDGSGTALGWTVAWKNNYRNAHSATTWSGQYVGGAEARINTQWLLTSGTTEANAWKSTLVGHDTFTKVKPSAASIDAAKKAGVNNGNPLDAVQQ
A short description of test [7]: small-molecule binders of probe aInhba, primary screen, biochemical, small-molecule microarray, 635/667 nm fluorescence (AID 1148).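 Further: score merges 667nm spot fluorescence with signal-to-noise for antibody binding to printed compounds.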 The settings on record: higher = more signal.
In test [8] the target is Torsin-1A (Homo sapiens) (UniProt O14656). Kind of test: torsin A binders from cell lysate, primary screen, small-molecule microarray, wild-type, 635/667 nm (AID 1149). The following applies: COS7 hTOR1A-WT lysate, 635 nm fluorescence, higher = more signal.
Sequence of Torsin-1A (Homo sapiens) (O14656 whole entry, looked up): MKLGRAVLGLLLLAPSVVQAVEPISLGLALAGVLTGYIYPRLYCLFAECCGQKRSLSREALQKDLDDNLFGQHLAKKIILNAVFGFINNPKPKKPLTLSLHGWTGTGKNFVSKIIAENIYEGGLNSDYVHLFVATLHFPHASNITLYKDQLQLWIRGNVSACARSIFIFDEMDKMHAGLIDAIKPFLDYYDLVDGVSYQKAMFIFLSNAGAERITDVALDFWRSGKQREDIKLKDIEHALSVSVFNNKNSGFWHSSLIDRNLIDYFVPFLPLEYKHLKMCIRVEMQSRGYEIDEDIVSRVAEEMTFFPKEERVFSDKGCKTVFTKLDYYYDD
For test [9] the target is unchanged. Kind of test: small-molecule binders of mutant TOR1A in lysate, primary screen, cell lysate, small-molecule microarray, COS7 lysate, 635/667 nm fluorescence (AID 1150).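 Further: score pools 667 nm emission and signal to noise measuring lysate protein binding.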 The settings on record: COS7 hTOR1A mutant lysate, 635 nm fluorescence, higher = more signal.
Test [10] has as its system Sonic hedgehog protein (Shh). Nature of the test: small-molecule binders of Shh protein, primary screen, biochemical, small-molecule microarray, 635/667 nm fluorescence (AID 1151).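 Further: Shh protein binding to compounds spotted on small-molecule microarray slides; score combines spot fluorescence intensity with signal-to-noise across triplicate slides.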 The following applies: small-molecule microarray binding, 635 nm fluorescence; higher = more signal.
Test [11] in a line: E. coli DRC41 culture turbidity changes, primary screen, E. coli filamentation inducer project, strain DRC41, OD650, 48 h (AID 1152).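 Further: E. coli MC1000 strain DRC41 lacking acrAB efflux pump and sulA.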 The following applies: E. coli DRC41 (acrAB sulA), higher = more signal, called active from +8 up or from −8 down.
Test [12] is described as follows: small-molecule binders of probe aLefty1, primary screen, biochemical, small-molecule microarray, 635/667 nm fluorescence (AID 1153).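 Further: score merges spot fluorescence with signal-to-noise ratio from the scanned slide images.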 The settings on record: higher = more signal.
Test [13] can be described thus: PSAC antagonists in infected red cells, primary screen, cell-based, P. falciparum Indochina, OD700, 1 h (AID 1154). The settings on record: P. falciparum Indochina infected RBC osmotic lysis, higher = more signal, called active from +8 up or from −8 down.
The nature of test [14]: PSAC antagonists in infected red cells, primary screen, cell-based, P. falciparum Indochina, OD700, 2 h (AID 1155).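 Further: lysis reports solute entry through the parasite surface anion channel PSAC; channel blockers reduce lysis of infected cells.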 The following applies: P. falciparum Indochina infected erythrocytes, osmotic lysis OD700; higher = more signal, called active from +8 up or from −8 down.
Test [15] is described as follows: osmotic lysis modulators in infected erythrocytes, primary screen, PSAC antagonist project, cell-based, P. falciparum Indochina, OD700, 3 h (AID 1156). The following applies: higher = more signal, called active from +8 up or from −8 down.
Test [16] is described as follows: PSAC antagonists in infected red cells, primary screen, cell-based, P. falciparum Indochina, OD700, 18 h (AID 1157). The settings on record: P. falciparum Indochina infected erythrocytes, osmotic lysis OD700, 18 h; higher = more signal, called active from +8 up or from −8 down.
Test [17] is described as follows: modulators of S6 phosphorylation in cells, primary screen, cell-based, A549, cytoblot, luminescence, serum-stimulated (AID 1158).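 Further: serum-stimulated A549 lung adenocarcinoma cells; signal is phosphorylated S6 detected by cytoblot immunostaining with HRP secondary.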 The settings on record: A549 phospho-S6 cytoblot, 5 h, higher = more signal.
Test [18] has as its target NADPH oxidase 2 (Homo sapiens) (UniProt P04839). Nature of the test: NOX2-dependent H2O2 signal modulators, primary screen, NOX inhibitor project, cell-based, HEK293-NOX2, PMA-stimulated, Amplex Red fluorescence (AID 1159). Further: test concentration not given here. The following applies: 45 min, higher = more signal, called active from +8 up or from −8 down.
Test [19] deals with NADPH oxidase 4 (Homo sapiens) (UniProt Q9NPH5). Nature of the test: NOX4-dependent H2O2 signal modulators, primary screen, NOX inhibitor project, cell-based, HEK293-NOX4, tetracycline-induced, Amplex Red fluorescence (AID 1160). The following applies: 45 min, higher = more signal, called active from +8 up or from −8 down.
Sequence of NADPH oxidase 4 (Homo sapiens) (Q9NPH5 whole entry, looked up): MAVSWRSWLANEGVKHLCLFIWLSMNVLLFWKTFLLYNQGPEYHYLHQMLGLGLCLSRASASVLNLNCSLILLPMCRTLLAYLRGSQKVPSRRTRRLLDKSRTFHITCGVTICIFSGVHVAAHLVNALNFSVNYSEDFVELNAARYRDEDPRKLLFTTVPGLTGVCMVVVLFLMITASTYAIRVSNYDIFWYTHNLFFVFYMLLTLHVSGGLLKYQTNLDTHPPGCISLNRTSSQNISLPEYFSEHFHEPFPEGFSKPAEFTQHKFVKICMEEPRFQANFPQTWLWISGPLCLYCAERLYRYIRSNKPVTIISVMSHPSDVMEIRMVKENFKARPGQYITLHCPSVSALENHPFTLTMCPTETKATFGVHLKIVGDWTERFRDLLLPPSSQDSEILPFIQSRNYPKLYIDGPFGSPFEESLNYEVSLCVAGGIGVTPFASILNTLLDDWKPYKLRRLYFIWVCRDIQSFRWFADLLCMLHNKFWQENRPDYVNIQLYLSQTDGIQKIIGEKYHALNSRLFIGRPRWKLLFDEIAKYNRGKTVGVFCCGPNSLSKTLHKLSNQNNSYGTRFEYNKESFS
Test [20] addresses NADPH oxidase 5 (Homo sapiens) (UniProt Q96PH1). Nature of the test: NOX5-dependent H2O2 signal modulators, primary screen, NOX inhibitor project, cell-based, HEK293-NOX5, Amplex Red fluorescence (AID 1161). The settings on record: HEK293-NOX5, ionomycin, 45 min, higher = more signal.

Sequence of NADPH oxidase 5 (Homo sapiens) (Q96PH1 whole entry, looked up): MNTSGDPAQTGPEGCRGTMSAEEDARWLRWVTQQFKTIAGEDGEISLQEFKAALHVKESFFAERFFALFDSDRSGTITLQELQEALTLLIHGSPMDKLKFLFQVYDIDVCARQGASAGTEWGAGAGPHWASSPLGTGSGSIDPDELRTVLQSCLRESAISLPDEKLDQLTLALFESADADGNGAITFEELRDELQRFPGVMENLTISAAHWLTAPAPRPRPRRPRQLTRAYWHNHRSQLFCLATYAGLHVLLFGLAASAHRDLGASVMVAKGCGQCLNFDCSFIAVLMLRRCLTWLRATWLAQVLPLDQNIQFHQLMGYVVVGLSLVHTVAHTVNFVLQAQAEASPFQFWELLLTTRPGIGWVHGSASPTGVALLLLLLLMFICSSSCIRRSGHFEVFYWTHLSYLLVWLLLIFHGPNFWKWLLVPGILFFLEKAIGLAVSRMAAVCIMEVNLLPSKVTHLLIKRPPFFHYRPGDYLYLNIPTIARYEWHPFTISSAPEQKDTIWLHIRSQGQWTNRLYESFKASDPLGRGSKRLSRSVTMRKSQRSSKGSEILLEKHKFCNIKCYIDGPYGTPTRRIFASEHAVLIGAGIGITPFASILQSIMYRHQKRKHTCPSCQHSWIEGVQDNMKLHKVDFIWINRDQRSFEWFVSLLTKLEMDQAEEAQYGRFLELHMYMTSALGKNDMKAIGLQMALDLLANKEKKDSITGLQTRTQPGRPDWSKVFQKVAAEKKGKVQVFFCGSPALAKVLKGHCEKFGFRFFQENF
Sequence of NADPH oxidase 2 (Homo sapiens) (P04839 whole entry, looked up): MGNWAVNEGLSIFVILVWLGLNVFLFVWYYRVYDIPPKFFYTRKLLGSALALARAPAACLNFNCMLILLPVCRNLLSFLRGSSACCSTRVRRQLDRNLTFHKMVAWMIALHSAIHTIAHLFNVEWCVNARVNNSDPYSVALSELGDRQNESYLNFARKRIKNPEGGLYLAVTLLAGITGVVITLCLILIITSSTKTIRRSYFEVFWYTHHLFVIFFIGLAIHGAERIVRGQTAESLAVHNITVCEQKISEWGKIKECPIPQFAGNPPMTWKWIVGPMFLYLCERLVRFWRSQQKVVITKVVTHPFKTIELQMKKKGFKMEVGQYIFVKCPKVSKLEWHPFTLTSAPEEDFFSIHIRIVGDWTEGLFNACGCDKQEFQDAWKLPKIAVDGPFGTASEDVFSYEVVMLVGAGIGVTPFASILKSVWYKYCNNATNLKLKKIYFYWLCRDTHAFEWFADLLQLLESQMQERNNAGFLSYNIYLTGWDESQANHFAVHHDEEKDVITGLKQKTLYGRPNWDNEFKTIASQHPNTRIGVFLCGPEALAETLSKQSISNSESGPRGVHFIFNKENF

Regarding `COC(=O)C(CC#Cc1ccc2c(c1)[C@]1(C(=O)N2)[C@H](c2ccc(O)cc2)N2[C@H](c3ccccc3)[C@H](c3ccccc3)OC(=O)[C@H]2[C@@H]1C(=O)N1CCN(c2ncccn2)CC1)C(=O)OC`, the composite z-score was determined as 0.131 in test [1]; 0.709 in [6]; 0.313 in [7]; 0.131 with Torsin-1A (Homo sapiens) [8]; 0.338 with Torsin-1A (Homo sapiens) [9]; 0.618 in [10]. In addition, in [12], the composite z-score came to 0.027. For the same molecule, the z-score was -2.25 (inactive) in test [2]; -1.08 (inactive) in test [3]; -0.644 (inactive) in test [4]; -0.0048 (inactive) in [5]; 0.347 (inactive) in test [11]; 5.42 (inactive) in test [13]. Also, the z-score in [14] was 0.658 (inactive); in [15], 1.93 (inactive); in test [16], 0.515 (inactive); in test [17] it was 0.355; in test [18], 1.91 (inactive); in [19] it was 0.857 (inactive). In test [20], this molecule yielded a z-score of 1.54.
Turning to `CCOC(=O)C[C@H]1[C@H](OC(=O)c2cc3ccccc3oc2=O)[C@@H](NC(=O)CC(C)C)c2cc(OCCCO)ccc2N1C(=O)c1ccccc1`, the composite z-score is 0.175 in test [1]; 0.131 in [6]; -0.0986 in test [7]; 0.272 in the test with Torsin-1A (Homo sapiens) [8]; 0.205 in the test with Torsin-1A (Homo sapiens) [9]; 0.595 in test [10]. This molecule had a composite z-score in test [12] of -0.0601. Besides, the z-score was -3.29 (inactive) in test [2]; 1.25 (inactive) in [3]; 10.4 (active) in [4]; -1.37 (inactive) in test [5]; 2.61 (inactive) in test [11]; 0.522 (inactive) in [13]. Besides, the z-score in [14] is -1.18 (inactive); in [15], 0.71 (inactive); in test [16] it was -2.17 (inactive); in test [17] it was 1.96; in test [18], -0.403 (inactive); in test [19], 0.0665 (inactive). In test [20], the z-score stood at 0.622.
Take `CC(C)=CCCC(C)=CC(O)C1C=CC2C(=O)N(c3ccccc3)C(=O)C2N1Nc1ccc(C(C)C)cc1` (stereo not given): the composite z-score was 0.15 in test [1]; 1.33 in test [6]; -0.0087 in [7]; -0.728 with Torsin-1A (Homo sapiens) [8]; -0.151 in the test with Torsin-1A (Homo sapiens) [9]; -0.309 in [10]. Besides, the composite z-score in test [12] was found to be 0.201. The z-score in test [2] is -0.11 (inactive); in test [3], -0.603 (inactive); in [4], 0.44 (inactive); in test [5], 0.204 (inactive); in test [11] it was -0.843 (inactive); in test [13] it was 0.934 (inactive). The z-score was 0.219 (inactive) in test [14]; 0.391 (inactive) in [15]; 0.729 (inactive) in test [16]; -0.765 in test [17]; -1.11 (inactive) in test [18]; -1.15 (inactive) in test [19]. The same molecule had a z-score in test [20] of -1.34.
Consider `COC(=O)[C@@]1(Cc2ccc(OC)cc2)[C@H]2c3cc(C(=O)N4CCCC4)n(CCSCCO)c3C[C@H]2CN1C(=O)c1ccccc1`, for which the composite z-score in [1] is 0.631; in [6] it was 0.532; in test [7], 0.257; in the test with Torsin-1A (Homo sapiens) [8], 0.396; in the test with Torsin-1A (Homo sapiens) [9], 1.45; in test [10], -0.623. The same molecule gave a composite z-score in test [12] of 0.399. Moreover, the z-score in test [2] was -0.974 (inactive); in [3] it was 0.58 (inactive); in test [4], 1.34 (inactive); in [5] it was 1.82 (inactive); in test [11], -1.34 (inactive); in test [13], 2.07 (inactive). In addition, the z-score in test [14] is 0.142 (inactive); in [15] it was -0.0464 (inactive); in [16] it was 0.667 (inactive); in test [17], -0.0335; in test [18] it was 0.354 (inactive); in test [19], -1.04 (inactive). In test [20], this molecule returned a z-score of -0.201.
Turning to `O=C(CS)NCCCCCNC(=O)[C@@H]1C[C@@H]2C(=O)NCC(=O)N2[C@@H]1c1ccc(O)cc1`, the composite z-score in [1] is -0.0716; in test [6], -0.618; in test [7], 0.0275; in the test with Torsin-1A (Homo sapiens) [8], 0.507; with Torsin-1A (Homo sapiens) [9], 0.0395; in test [10], 1.44. Moreover, the composite z-score in test [12] is -0.101. Moreover, the z-score was -0.454 (inactive) in [2]; -0.171 (inactive) in test [3]; 0.281 (inactive) in [4]; 0.208 (inactive) in [5]; 1.6 (inactive) in [11]; 0.802 (inactive) in [13]. The z-score in [14] was 0.0605 (inactive); in [15], -0.194 (inactive); in test [16] it was 0.179 (inactive); in [17], -0.259; in test [18], 1.18 (inactive); in test [19], -0.584 (inactive). In test [20], the z-score is 1.67.
For `CC(C)OC(=O)C=C1C[C@@H](c2cccc(Cl)c2)O[C@@H](c2cccc(Cl)c2)O1`, the composite z-score in test [1] is -0.0889; in test [6], 0.776; in [7], 0.0956; with Torsin-1A (Homo sapiens) [8], 0.686; in the test with Torsin-1A (Homo sapiens) [9], -0.365; in test [10], -1.16. Further, in [12], the composite z-score stood at 0.165. Moreover, the z-score is -0.0636 (inactive) in [2]; -0.179 (inactive) in [3]; 0.192 (inactive) in [4]; 1.03 (inactive) in test [5]; -0.411 (inactive) in [11]; 0.915 (inactive) in test [13]. In addition, the z-score in test [14] was 0.584 (inactive); in test [15] it was -0.159 (inactive); in test [16], 0.61 (inactive); in [17], -0.0581; in test [18] it was 0.215 (inactive); in test [19], -0.914 (inactive). In test [20], this molecule registered a z-score of -0.0406.
On to `COc1cc2c(cc1O)C=[N+](Cc1cc3c(cc1Br)OCO3)CC2`, for which the composite z-score in test [1] is -0.234; in test [6] it was -1.88; in test [7], -0.154; in the test with Torsin-1A (Homo sapiens) [8], -0.39; with Torsin-1A (Homo sapiens) [9], -0.945; in test [10], -0.216. Besides, the composite z-score in [12] was -0.237. Further, the z-score in test [2] was -2.14 (inactive); in test [3], -0.304 (inactive); in test [4] it was -0.671 (inactive); in [5], 0.945 (inactive); in [11], -0.167 (inactive); in [13] it was 3 (inactive). In addition, the z-score in test [14] was 0.472 (inactive); in [15], 2.26 (inactive); in test [16], 0.154 (inactive); in test [17], -0.273; in test [18], -3.59 (inactive); in test [19], -2.72 (inactive). Moreover, the z-score in test [20] was -3.37.
